Experimental findings from ChEMBL document CHEMBL3988442, “University of Dundee, Small-Polar-MMV Screening Library” (2021) are described below.

For some of these results: Entries with a potency or affinity are not part of this list.

Common to all, as to parameters: scale not given: direction of the effect not stated beside the values
Assay [1] deals with Protein translocase subunit SecA (Escherichia coli (strain K12)) (UniProt P10408). Put plainly: Assay to Identify E. coli SecA ATPase Inhibitors. Format: functional. Conditions: 30 µM.
The target of assay [2] is T1, Ubiquitin-activating enzyme e1, putative (Leishmania donovani (strain BPK282A1)) (UniProt E9BSI1).
T1 sequence (whole entry): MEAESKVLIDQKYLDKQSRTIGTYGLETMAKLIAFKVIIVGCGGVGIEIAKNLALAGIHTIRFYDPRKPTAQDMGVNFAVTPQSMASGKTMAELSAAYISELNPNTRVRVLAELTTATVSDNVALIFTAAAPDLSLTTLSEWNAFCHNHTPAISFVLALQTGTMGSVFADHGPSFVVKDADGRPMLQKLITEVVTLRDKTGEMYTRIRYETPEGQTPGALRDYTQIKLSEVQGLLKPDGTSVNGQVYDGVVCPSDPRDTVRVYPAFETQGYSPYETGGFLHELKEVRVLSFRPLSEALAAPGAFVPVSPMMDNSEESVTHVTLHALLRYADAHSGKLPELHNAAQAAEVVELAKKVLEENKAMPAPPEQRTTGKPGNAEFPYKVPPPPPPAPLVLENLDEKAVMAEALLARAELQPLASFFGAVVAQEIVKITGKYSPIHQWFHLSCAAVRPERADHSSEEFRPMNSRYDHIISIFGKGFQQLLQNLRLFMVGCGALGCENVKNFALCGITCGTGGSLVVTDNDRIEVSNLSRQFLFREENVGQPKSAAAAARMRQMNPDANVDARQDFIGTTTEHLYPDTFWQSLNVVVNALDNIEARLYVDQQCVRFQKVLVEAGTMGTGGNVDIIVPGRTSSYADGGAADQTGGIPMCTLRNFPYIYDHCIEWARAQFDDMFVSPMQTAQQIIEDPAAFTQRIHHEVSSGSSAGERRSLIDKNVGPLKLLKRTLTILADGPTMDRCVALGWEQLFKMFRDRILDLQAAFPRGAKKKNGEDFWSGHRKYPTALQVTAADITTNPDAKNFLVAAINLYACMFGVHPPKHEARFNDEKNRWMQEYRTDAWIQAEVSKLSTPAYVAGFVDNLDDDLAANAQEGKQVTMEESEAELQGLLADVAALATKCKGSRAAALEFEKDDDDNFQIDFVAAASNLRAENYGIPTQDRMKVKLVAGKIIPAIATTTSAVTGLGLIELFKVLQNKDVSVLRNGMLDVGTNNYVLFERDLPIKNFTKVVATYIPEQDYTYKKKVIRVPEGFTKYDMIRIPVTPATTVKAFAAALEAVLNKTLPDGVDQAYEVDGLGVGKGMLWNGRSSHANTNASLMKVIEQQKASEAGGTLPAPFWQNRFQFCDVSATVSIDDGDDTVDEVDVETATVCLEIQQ
Briefly: Leishmania donovani Ubiquitin Activating Enzyme (LdE1). The assay is classed as functional. Conditions: 30 µM.

Assay [3] deals with AMP-activated protein kinase, AMPK (Homo sapiens) (UniProt P54646+O43741+P54619+Q9UGJ0+Q9Y478+Q13131+Q9UGI9). Briefly: AMP-dependent Kinase enzyme assay. An in vitro enzyme assay that detects ADP turnover that is directly proportional to AMPK activity. This uses naive AMPK that is activated during the assay with MK-8722. Format: functional. Conditions: 30 µM.
Assay [4] deals with Sialic acid-binding Ig-like lectin 9 (Homo sapiens) (UniProt Q9Y336). Briefly: Hs-Siglec9 ALPHAscreen SOP 20170721. Conditions: 10 µM. (In general: Bead proximity is the source of the signal in Alpha formats.)
The test system of assay [5] is Trypanosoma cruzi. Briefly: Trypanosoma cruzi phosphomannomutase and mannose-1-phosphate guanylyltransferase assay. Format: functional. As to conditions: 10 µM.
Assay [6] addresses T2, Arginase-2, mitochondrial (Homo sapiens) (UniProt P78540).
T2 sequence (whole entry): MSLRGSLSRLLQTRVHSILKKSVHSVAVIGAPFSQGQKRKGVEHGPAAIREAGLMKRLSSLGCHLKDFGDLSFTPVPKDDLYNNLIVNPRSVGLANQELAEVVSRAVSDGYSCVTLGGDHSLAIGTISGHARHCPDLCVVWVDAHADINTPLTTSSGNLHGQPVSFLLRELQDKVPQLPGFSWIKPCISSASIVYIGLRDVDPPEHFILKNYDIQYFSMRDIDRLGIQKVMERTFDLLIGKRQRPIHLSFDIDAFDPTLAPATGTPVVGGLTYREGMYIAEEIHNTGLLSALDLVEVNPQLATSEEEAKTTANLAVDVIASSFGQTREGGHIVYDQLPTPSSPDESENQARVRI
Briefly: in vitro enzyme assay to detect the production of urea directly proportional to the activity of Arginase II. Note: in the data most compounds retested in dose-response had high values. Format: functional. Conditions: 33.3 µM.

Assay [7] concerns the target T3, Proteasome subunit beta (Trypanosoma cruzi) (UniProt O96673).
T3 sequence (whole entry): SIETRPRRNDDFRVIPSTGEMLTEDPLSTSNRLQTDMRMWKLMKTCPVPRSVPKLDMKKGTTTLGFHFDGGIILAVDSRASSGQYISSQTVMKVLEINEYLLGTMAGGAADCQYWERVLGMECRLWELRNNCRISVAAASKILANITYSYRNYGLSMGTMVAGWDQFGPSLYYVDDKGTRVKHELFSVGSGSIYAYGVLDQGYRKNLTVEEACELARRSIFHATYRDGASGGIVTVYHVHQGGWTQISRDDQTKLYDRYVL
Put plainly: Trypanosoma cruzi proteasome chymotrypsin-like activity (TcProtChymo) assay. Note: in the data most compounds retested in dose-response had high values. The assay is classed as functional. As to conditions: 9.37 µM.

Assay [8] is filed under the species Homo sapiens. Briefly: To identify inhibition of the IFN signalling (Jak-Stat) pathway via expression of an eGFP reporter gene under the control of an IFN-stimulated response element (ISRE) containing MxA promoter. The assay is classed as functional. As to conditions: 30 µM. (In general: A reporter such as luciferase makes a cellular process visible.)
For assay [9], the target named is T4, Tyrosyl-tRNA synthetase, putative (Trypanosoma cruzi (strain CL Brener)) (UniProt Q4DSP6).
T4 sequence (whole entry): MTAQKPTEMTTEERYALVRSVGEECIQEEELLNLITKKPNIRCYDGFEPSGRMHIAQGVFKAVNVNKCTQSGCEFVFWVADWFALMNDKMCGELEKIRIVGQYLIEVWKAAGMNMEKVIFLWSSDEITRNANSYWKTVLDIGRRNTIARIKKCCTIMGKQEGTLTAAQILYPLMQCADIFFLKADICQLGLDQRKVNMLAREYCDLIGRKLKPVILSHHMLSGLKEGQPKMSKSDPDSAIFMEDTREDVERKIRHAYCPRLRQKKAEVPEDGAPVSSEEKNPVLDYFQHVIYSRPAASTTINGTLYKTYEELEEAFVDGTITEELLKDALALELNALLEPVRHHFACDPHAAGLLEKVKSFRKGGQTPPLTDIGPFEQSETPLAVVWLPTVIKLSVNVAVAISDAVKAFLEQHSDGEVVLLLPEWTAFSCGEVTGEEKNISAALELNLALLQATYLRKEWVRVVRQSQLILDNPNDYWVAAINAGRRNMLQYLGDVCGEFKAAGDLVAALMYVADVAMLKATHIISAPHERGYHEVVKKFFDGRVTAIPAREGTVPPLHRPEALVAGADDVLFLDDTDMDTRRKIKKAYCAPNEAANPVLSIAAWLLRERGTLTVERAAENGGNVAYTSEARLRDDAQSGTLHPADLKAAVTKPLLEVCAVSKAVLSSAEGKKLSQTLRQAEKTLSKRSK
Briefly: Trypanosoma cruzi tyrosyl tRNA synthetase (TcYRS) _High Tyrosine SOP. Note: in the data most compounds retested in dose-response had high values. The assay is classed as functional. As to conditions: 30 µM.

Assay [10] has as its target T4, Tyrosyl-tRNA synthetase, putative (Trypanosoma cruzi (strain CL Brener)). Put plainly: Trypanosoma cruzi tyrosyl tRNA synthetase (TcYRS) SOP. The assay is classed as functional. As to conditions: 30 µM.
The target of assay [11] is Chromo domain-containing protein 1 (Saccharomyces cerevisiae (strain ATCC 204508 / S288c) (Baker's yeast)) (UniProt P32657). Briefly: ScCHD-1 Enzyme Inhibition Assay. Note: in the data most compounds retested in dose-response had high values. Format: functional. Conditions: 30 µM.
Sequence of Chromo domain-containing protein 1 (Saccharomyces cerevisiae (strain ATCC 204508 / S288c) (Baker's yeast)) (P32657 whole entry, the tested form may be a part): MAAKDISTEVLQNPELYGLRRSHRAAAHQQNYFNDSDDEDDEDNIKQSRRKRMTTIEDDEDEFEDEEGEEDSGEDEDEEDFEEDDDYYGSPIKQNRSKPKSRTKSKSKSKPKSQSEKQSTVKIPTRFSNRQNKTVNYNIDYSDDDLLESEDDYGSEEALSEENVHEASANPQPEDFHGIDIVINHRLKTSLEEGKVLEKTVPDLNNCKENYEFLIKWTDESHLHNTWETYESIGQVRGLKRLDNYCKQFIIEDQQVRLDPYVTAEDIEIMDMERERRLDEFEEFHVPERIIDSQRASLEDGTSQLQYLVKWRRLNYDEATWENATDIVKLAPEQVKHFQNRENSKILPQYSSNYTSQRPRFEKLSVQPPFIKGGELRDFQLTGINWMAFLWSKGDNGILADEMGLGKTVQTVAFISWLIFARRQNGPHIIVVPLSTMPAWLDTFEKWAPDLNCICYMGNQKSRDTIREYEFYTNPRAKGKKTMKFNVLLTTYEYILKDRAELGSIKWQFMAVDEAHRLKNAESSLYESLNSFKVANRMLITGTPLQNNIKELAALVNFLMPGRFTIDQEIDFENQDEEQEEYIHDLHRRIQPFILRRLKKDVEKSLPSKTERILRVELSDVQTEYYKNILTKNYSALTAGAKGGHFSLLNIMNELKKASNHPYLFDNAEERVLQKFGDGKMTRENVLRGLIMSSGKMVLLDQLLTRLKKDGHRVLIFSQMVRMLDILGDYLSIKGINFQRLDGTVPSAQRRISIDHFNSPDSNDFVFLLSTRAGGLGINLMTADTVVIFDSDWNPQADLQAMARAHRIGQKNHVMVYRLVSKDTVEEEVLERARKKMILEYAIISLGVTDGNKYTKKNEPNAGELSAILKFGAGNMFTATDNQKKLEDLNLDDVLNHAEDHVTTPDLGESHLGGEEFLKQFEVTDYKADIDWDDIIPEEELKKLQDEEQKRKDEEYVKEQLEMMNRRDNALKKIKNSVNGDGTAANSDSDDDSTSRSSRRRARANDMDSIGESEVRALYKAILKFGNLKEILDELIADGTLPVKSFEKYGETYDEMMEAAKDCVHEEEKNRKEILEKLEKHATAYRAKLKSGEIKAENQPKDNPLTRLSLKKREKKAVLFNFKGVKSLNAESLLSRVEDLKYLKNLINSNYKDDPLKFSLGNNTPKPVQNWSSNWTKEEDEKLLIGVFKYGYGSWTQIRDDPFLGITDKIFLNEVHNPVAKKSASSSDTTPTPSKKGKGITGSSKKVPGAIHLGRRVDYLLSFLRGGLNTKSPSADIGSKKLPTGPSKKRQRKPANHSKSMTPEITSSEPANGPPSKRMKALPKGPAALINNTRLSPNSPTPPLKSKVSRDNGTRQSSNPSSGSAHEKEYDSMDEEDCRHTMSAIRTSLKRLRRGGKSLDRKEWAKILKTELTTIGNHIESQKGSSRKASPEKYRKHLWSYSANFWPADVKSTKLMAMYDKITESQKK

Sequence of Protein translocase subunit SecA (Escherichia coli (strain K12)) (P10408 whole entry): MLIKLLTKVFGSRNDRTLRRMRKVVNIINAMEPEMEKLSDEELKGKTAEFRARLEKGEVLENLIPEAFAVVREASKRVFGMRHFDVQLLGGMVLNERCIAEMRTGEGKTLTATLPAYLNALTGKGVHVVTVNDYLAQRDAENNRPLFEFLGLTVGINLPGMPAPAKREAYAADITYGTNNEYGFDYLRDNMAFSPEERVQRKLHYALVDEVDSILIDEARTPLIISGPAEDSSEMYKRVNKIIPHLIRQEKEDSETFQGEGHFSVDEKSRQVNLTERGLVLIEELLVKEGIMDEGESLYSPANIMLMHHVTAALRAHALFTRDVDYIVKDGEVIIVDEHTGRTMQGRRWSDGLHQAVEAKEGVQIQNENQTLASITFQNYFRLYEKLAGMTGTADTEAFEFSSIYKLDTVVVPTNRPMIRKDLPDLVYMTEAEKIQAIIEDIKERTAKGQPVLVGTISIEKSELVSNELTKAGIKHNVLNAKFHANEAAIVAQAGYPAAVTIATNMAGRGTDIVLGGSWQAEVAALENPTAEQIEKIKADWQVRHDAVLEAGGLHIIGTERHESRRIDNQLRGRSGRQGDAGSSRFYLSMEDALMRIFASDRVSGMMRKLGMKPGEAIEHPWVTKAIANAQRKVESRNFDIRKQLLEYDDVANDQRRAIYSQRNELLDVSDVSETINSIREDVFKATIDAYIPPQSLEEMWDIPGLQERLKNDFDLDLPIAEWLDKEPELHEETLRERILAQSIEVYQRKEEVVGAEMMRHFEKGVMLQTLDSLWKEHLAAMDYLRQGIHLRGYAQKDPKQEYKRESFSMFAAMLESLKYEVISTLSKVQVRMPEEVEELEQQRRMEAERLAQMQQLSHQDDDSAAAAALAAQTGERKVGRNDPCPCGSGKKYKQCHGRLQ
Sequence of Sialic acid-binding Ig-like lectin 9 (Homo sapiens) (Q9Y336 whole entry): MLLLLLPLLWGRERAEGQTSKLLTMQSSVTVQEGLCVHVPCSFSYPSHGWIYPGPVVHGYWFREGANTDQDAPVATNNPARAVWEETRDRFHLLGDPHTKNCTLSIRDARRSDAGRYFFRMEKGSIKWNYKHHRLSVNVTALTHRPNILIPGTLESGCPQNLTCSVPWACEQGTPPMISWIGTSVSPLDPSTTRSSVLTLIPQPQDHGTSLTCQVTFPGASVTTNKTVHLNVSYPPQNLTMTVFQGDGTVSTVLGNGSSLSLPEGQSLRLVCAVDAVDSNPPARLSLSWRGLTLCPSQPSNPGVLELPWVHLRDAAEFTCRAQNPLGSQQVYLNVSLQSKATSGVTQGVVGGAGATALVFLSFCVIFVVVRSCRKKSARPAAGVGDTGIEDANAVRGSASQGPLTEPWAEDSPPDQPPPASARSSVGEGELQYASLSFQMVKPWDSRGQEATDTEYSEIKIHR

In the case of `CCC(=O)NCCc1cc(N2CCN(C(C)=O)CC2)nc(C2CC2)n1`, the Percent Effect is -1.34% in assay [1]; 6.76% in assay [2]; 12.6% in assay [3]; -2.83% in assay [4]; -6.72% in [5]; 3.02% in assay [6]. The Percent Effect in assay [7] came to 10.3%; in assay [8], 16.2%; in assay [9] it was 2.15%; in [10], 11.7%; in assay [11], 1.75%.
Consider `O=C(c1ccc2c(c1)OCO2)N1CCCSCC1CN1CCCC1` (stereo unspecified), for which the Percent Effect in assay [1] was -4.51%; in assay [2], 7.79%; in assay [3] it was 6.33%; in assay [4], 7.89%; in [5], -1.08%; in assay [6], 5.81%. In addition, the Percent Effect was 8.53% in assay [7]; -0.0393% in assay [8]; 8.47% in assay [9]; 11.5% in assay [10]; -7.09% in assay [11].
On to `Cn1ccnc1CN1CCN(CC(O)c2cccc(F)c2)CC1` (stereo unspecified), for which the Percent Effect in [1] is -1.52%; in [2], 18.2%; in [3], -1.07%; in assay [4], 4.38%; in assay [5], -0.49%; in assay [6], -1.9%. In addition, the Percent Effect in [7] is 15.4%; in assay [8], -1.78%; in [9], 6.67%; in [10] it was 18.8%; in assay [11], -11.3%.
As for `Cc1ccc(CN2CCn3cc(CN(C)Cc4ccco4)nc3C2)o1`, the Percent Effect in [1] was -4.77%; in assay [2], 15.6%; in [3], -9.82%; in assay [4] it was 2.5%; in assay [5], 7.2%; in [6], -9.68%. Also, the Percent Effect in assay [7] is 16.2%; in assay [8], 7.34%; in [9] it was 4.23%; in assay [10] it was 11.5%; in [11] it was -10.4%.
Take `O=C(Cc1cccnc1)N1CCC2(CC1)CCN(C1CCOCC1)C2`: the Percent Effect in assay [1] was -5.91%; in assay [2] it was 0%; in assay [3], 0.681%; in assay [4], -0.504%; in [5], -1.67%; in assay [6], -2.76%. The Percent Effect is 1.83% in assay [7]; 15.5% in [8]; 1.07% in assay [9]; -1.24% in assay [10]; 1.45% in assay [11].
For the compound `Cc1cc(C(=O)N2CCc3ncc(CN4CCOCC4)n3CC2)no1`, the Percent Effect in assay [1] was -4.01%; in assay [2], 0%; in [3], 1.62%; in [4], 0.585%; in assay [5] it was 0.0978%; in [6], -15.6%. Further, the Percent Effect in [7] is -3.51%; in [8], -3.46%; in assay [9], -3.24%; in assay [10], -5.13%; in [11], 8.28%.
On to `CN(C)c1ccc(CC(=O)N[C@@H]2CCNC[C@H]2O)cc1`, for which the Percent Effect in assay [1] is -6.67%; in assay [2], 5.41%; in assay [3], -14.5%; in assay [4], 7.45%; in [5], 2.05%; in assay [6], 0.744%. For the same compound, the Percent Effect is -1.46% in assay [7]; -17.6% in [8]; 7.53% in [9]; 11.1% in [10]; -2.77% in [11].
For the compound `Cc1cnn(CCNCC(=O)NCC2(c3ccccc3)CCC2)c1`, the Percent Effect in assay [1] is -3.26%; in [2], 10.4%; in assay [3], 0.236%; in [4] it was -13.1%; in assay [5] it was -5.19%; in [6], -3.58%. Also, the Percent Effect in assay [7] was 12.4%; in assay [8] it was 11.5%; in assay [9], 12.4%; in assay [10] it was 14.1%; in assay [11], -19.9%.
In the case of `CCc1cccc(N2CCC(NC(=O)c3ccc(=O)[nH]n3)CC2)c1`, the Percent Effect is -0.605% in assay [1]; 3.8% in [2]; 2.33% in assay [3]; 1.07% in assay [4]; -4.82% in [5]; 4.52% in assay [6]. Moreover, the Percent Effect is 15.8% in assay [7]; 21% in assay [8]; 5.21% in assay [9]; 15.2% in assay [10]; -11.3% in assay [11].
In the case of `Cc1nc(C2(O)CCCNCC2)sc1CCOc1ccc(Cl)cc1` (stereo unspecified), the Percent Effect in [1] was -4.62%; in assay [2] it was 6.76%; in [3] it was 17.1%; in [4], 1.33%; in assay [5], -3.56%; in [6], -2.09%. Further, the Percent Effect in assay [7] was 6.4%; in assay [8], 33.8%; in assay [9] it was 4.3%; in assay [10], 11.7%; in assay [11] it was -12.8%.
Consider `CC(CCc1ccccc1)NC(=O)Nc1cnn(CC(N)=O)c1` (stereo unspecified), for which the Percent Effect in assay [1] was -2.21%; in [2], 16.5%; in [3], -2.88%; in [4], 2.1%; in assay [5], -1.74%; in assay [6], -4.52%. For the same compound, the Percent Effect in assay [7] was 17.8%; in [8] it was 8.25%; in [9], 3.12%; in [10], 20.2%; in assay [11], -26.2%.
